PubChem BioAssay (Tox21)
Several values for one entry are separate records, joined by “and”; a condition that tells them apart may be missing. Identical values can stand only once. Results filed as inconclusive are left out. Where a call stands in place of a potency, no number is given. The source holds several records for some structures; these can differ, active in one and inactive in another. Activity calls are given as the source filed them. Unless noted, calls come from the whole dose curve; as a rule, active = well fitted curve in the direction sought with a large enough effect in the repeat runs; inconclusive = weak or mixed curves; inactive = no such curve, though single readings can be large; an effect the other way counts as inactive or inconclusive.

What was measured:
[1] = A CellTox Green Cytotoxicity Assay to monitor cytotoxicity in HepG2 cells - 8 hour (AID 1224890); note: nearly all actives have a fitted effect of over 45% in size
Summary of the method: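 First, HepG2 cells (600/well) mixed with reagent were plated; second, after 5 h at 37 C they received compounds via pintool; third, fluorescence was measured at 0 h through 40 h at 8 h intervals.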

[2] = qHTS assay to identify small molecule antagonists of the estrogen receptor alpha (ER-alpha) signaling pathway using the BG1 cell line in the presence of 0.1 nM 17-beta-estradiol - cell viability counter screen (AID 1259241); note: nearly all actives have a fitted effect of over 40% in size
Summary of the method: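 Live-cell protease activity (CellTiter-Fluor fluorescence, 30 min) was read in the same wells after VM7Luc4E2 cells had been exposed to compounds with 0.1 nM 17beta-estradiol for 22 hr at 37C.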

[3] = qHTS assay to identify small molecule antagonists of the androgen receptor (AR) signaling pathway using the MDA cell line in the presence of 0.5 nM R1881 - cell viability counter screen (AID 1259242); note: nearly all actives have a fitted effect of over 45% in size
Summary of the method: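 qHTS format. MDA-kb2 (MMTV-luc, AR/GR responsive) + cpd + 0.5 nM R1881 final, 16 hr 37C/0% CO2 → CellTiter-Fluor 30 min → fluorescence intensity.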

[4] = qHTS assay to identify small molecule phospholipidosis (PLD) inducers (AID 1259344; active = well fitted curve in the direction sought with a large enough effect; an effect the other way counts as inactive or inconclusive)
Summary of the method: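 Phospholipid accumulation was scored by imaging: fixed, Hoechst-counterstained HepG2 cells stained with LipidTOX Red after 24 h compound exposure at 37 C. Read-outs were pit count and pit intensity per well or per cell, with amiodarone and DMSO controls.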

[5] = qHTS assay to identify small molecule HDAC inhibitors (AID 1259364);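 note: wild-type HCT-116 cells with endogenous class I/II HDAC activity; top concentration of the series differs between compounds; nearly all actives have a fitted effect of over 45% in size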
Summary of the method: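 Quantitative high-throughput format: overnight-seeded HCT-116 cells got compounds for 2 hr at 37C; HDAC-Glo I/II reagent added, 30 min RT, luminescence measured.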

[6] = qHTS assay to identify small molecule HDAC inhibitors - cell viability counter screen (AID 1259365); note: series mostly up to about 92 µM; nearly all actives have a fitted effect of over 50% in size
Summary of the method: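 HCT-116 (wild type), 1,500 cells/well, overnight 37C/5% CO2; compound in DMSO 2hr; CellTiter-Glo 30min RT; luminescence read.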

[7] = qHTS assay to identify small molecule agonists of the sonic hedgehog signaling (Shh) pathway - cell viability counter screen (AID 1259366); note: nearly all actives have a fitted effect of over 50% in size; note: potency is the fitted concentration of half-maximal effect
Summary of the method: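 CellTiter-Fluor fluorescence read-out, 1 hr at 37C, added after 23hr compound exposure. Cells: 3T3 Gli1-Luc, an NIH/3T3 clone with stably integrated Gli1-Luc reporter, plated 4hr before compound.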

[8] = qHTS assay to identify small molecule agonists of the sonic hedgehog signaling (Shh) pathway (AID 1259368; calls by dose curve;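 note: NIH/3T3-derived 3T3Gli1-Luc cells carrying a stable Gli1-driven firefly luciferase reporter; series mostly up to about 92 µM; nearly all actives have a fitted effect of over 15% in size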)
Summary of the method: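 Quantitative high-throughput format using a Gli1-driven firefly luciferase reporter line derived from NIH/3T3 cells. After a 24 hr compound treatment at 37 C and 5% CO2, luminescence reported Gli1 response element activity.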

[9] = qHTS assay to identify small molecule antagonists of the sonic hedgehog signaling (Shh) pathway (AID 1259369; calls by dose curve; note: nearly all actives have a fitted effect of over 45% in size; note: potency is the fitted concentration of half-maximal effect)
Summary of the method: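 Stable Gli1-Luc reporter NIH/3T3 clone; quantitative HTS in stimulated mode with conditioned medium. Luminescence measured after 24hr compound treatment at 37 C.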

[10] = target: Estrogen receptor beta (Homo sapiens) (UniProt Q92731); experiment: qHTS assay to identify small molecule agonists of the estrogen receptor beta (ER-beta) signaling pathway (AID 1259377; active = well fitted activation curve with a large enough effect in the signal ratio in the repeat runs, not every such curve was filed as active; the % refers to the signal ratio; note: potency is the fitted concentration of half-maximal effect)
Summary of the method: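 Beta-lactamase reporter readout: fluorescence of LiveBLAzer B/G FRET substrate after 2 h at room temperature, following 16 h compound treatment of ER-beta-UAS-bla HEK293T cells at 37C in 2% charcoal-stripped FBS medium.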

[11] = qHTS assay to identify small molecule agonists of the androgen receptor (AR) signaling pathway in the presence of an antagonist - cell viability counter screen (AID 1259379); note: nearly all actives have a fitted effect of over 25% in size; note: potency is the fitted concentration of half-maximal effect
Summary of the method: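 Nilutamide-containing (3.0uM final) MDA-kb2 cultures, 3,000 cells/well, were treated with compounds across 15 concentrations. After 16 hr at 37C with no CO2, cell viability was determined by CellTiter-Fluor fluorescence in the luciferase assay wells.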

[12] = qHTS assay to identify small molecule agonists of the estrogen receptor beta (ER-beta) signaling pathway - cell viability counter screen (AID 1259380); note: nearly all actives have a fitted effect of over 30% in size; note: potency is the fitted concentration of half-maximal effect
Summary of the method: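 Steps: plate ER-beta-UAS-bla HEK293T cells, rest 6 hr; add compounds in DMSO; incubate 16 hr at 37C, 5% CO2; add FRET substrate 2 hr; add CellTiter-Glo, wait 30 min at room temperature; read luminescence.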

[13] = qHTS assay to identify small molecule antagonists of the estrogen receptor beta (ER-beta) signaling pathway - cell viability counter screen (AID 1259382); note: nearly all actives have a fitted effect of over 55% in size; note: potency is the fitted concentration of half-maximal effect
Summary of the method: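 Viability is scored by CellTiter-Glo luminescence (30 min, room temperature) in ER-beta-UAS-bla HEK293T wells already read for reporter fluorescence. Compound exposure lasts 16 hr at 37C alongside 1nM 17-beta-estradiol in charcoal-stripped serum medium.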

[14] = qHTS assay to identify small molecule agonists or antagonists of the thyroid stimulating hormone receptor (TSHR) signaling pathway - wild type cell line counter screen (AID 1259384; calls by dose curve)
Summary of the method: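 Counter screen in untransfected Hek293: compounds (15-point titration, triplicate) plus phosphodiesterase inhibitor Ro20-1724 added after 18 h plating; 30 min RT. Intracellular cAMP via competitive d2/cryptate immunoassay, 1 h incubation.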

[15] = qHTS assay to identify small molecule antagonists of the sonic hedgehog signaling (Shh) pathway - cell viability counter screen (AID 1259367); note: nearly all actives have a fitted effect of over 55% in size; note: potency is the fitted concentration of half-maximal effect
Summary of the method: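 Viability was read by CellTiter-Fluor fluorescence in the same wells, reagent added 23 hr into compound treatment and incubated 1 hr at 37C. The 3T3 Gli1-Luc reporter cells (2,000/well) received conditioned medium after compound and ran 24 hr.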

[16] = target: Estrogen receptor beta (Homo sapiens) (UniProt Q92731); experiment: qHTS assay to identify small molecule antagonists of the estrogen receptor beta (ER-beta) signaling pathway (AID 1259378; active = well fitted inhibition curve with a large enough effect in the signal ratio in the repeat runs, not every such curve was filed as active; the % refers to the signal ratio)
Summary of the method: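 Antagonist mode: compounds added to beta-lactamase reporter HEK293T ER-beta-UAS cells stimulated with E2 (1nM final), 16 hr at 37C. LiveBLAzer B/G FRET substrate, 2 hours room temperature, fluorescence read-out.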

[17] = target: Estrogen receptor (Homo sapiens) (UniProt P03372); experiment: qHTS assay to identify small molecule antagonists of the estrogen receptor alpha (ER-alpha) signaling pathway using the BG1 cell line in the presence of 0.1 nM 17-beta-estradiol (AID 1259244); note: nearly all actives have a fitted effect of over 50% in size; note: potency is the fitted concentration of half-maximal effect
Summary of the method: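 Reporter is a stably transfected luciferase under four estrogen responsive elements in VM7Luc4E2 cells expressing native full-length ER-alpha; inhibition of 0.1 nM (final) 17beta-estradiol-driven signal over 22 h is read by luminescence.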

[18] = target: Estrogen receptor (Homo sapiens) (UniProt P03372); experiment: qHTS assay to identify small molecule agonists of the estrogen receptor alpha (ER-alpha) signaling pathway in the presence of an antagonist (AID 1259383; calls by dose curve; note: nearly all actives have a fitted effect of over 15% in size; note: potency is the fitted concentration of half-maximal effect; for activation: top concentration of the series differs between compounds)
Summary of the method: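 Readout was ERE-driven luciferase luminescence in VM7Luc4E2 cells, which express full-length ER-alpha endogenously. Compounds were tested at 15 concentrations for 22hr alongside 10.0nM ICI-182,780 (final concentration).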

[19] = target: Androgen receptor (Homo sapiens) (UniProt P10275); experiment: qHTS assay to identify small molecule antagonists of the androgen receptor (AR) signaling pathway using the MDA cell line in the presence of 0.5 nM R1881 (AID 1259243); note: nearly all actives have a fitted effect of over 50% in size
Summary of the method: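 Antagonist mode quantitative HTS in MDA-kb2 MMTV-luciferase cells, agonist R1881 at 0.5 nM final, 16 hr exposure at 37C and 0% CO2, luminescent detection.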

[20] = target: Androgen receptor (Homo sapiens) (UniProt P10275); experiment: qHTS assay to identify small molecule agonists of the androgen receptor (AR) signaling pathway in the presence of an antagonist (AID 1259381; calls by dose curve; note: nearly all actives have a fitted effect of over 15% in size)
Summary of the method: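 Reporter-gene luminescence from MDA-kb2 cells exposed 16hr at 37C (0% CO2) to 15-point compound titrations with 3.0uM final nilutamide as AR antagonist.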

Chain of Estrogen receptor beta (Homo sapiens) (Q92731 whole entry, looked up): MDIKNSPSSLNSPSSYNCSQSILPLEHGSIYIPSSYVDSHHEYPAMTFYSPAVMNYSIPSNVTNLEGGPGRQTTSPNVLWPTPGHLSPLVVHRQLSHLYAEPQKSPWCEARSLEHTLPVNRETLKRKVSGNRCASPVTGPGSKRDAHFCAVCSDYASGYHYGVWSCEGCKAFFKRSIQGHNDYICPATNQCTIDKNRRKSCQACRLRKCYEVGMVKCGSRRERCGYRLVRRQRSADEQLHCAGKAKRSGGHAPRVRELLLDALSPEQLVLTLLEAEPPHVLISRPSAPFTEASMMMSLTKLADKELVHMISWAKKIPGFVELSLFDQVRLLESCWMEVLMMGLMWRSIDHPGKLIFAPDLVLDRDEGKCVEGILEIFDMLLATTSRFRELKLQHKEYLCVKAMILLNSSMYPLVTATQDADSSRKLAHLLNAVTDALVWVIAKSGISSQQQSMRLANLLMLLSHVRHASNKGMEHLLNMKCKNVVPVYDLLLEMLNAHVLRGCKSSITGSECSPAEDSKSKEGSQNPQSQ
Chain of Androgen receptor (Homo sapiens) (P10275 whole entry, looked up): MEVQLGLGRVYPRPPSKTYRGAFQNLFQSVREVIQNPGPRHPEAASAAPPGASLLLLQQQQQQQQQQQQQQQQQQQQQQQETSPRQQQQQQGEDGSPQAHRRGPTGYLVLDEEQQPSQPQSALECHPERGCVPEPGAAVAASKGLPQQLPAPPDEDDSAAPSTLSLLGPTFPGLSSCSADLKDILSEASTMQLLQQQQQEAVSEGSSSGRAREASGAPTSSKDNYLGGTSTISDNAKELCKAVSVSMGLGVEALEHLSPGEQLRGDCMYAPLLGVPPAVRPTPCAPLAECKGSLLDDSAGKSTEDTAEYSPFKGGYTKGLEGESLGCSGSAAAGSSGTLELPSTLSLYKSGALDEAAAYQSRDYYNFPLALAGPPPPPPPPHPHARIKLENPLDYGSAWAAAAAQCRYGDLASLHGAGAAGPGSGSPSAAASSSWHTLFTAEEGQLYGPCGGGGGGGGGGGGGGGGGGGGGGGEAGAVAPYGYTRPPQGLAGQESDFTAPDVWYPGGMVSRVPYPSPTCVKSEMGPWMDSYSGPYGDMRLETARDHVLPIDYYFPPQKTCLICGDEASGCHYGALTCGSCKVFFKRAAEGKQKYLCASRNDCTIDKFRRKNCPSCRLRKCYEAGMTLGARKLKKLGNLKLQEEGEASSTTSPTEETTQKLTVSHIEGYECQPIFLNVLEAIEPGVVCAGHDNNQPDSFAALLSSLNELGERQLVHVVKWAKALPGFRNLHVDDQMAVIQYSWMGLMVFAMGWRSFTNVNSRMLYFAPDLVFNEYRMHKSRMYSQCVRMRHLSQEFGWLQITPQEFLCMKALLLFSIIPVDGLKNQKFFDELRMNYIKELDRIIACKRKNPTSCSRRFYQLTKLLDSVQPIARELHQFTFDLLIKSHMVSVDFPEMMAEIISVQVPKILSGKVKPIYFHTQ
Chain of Estrogen receptor (Homo sapiens) (P03372 whole entry, looked up): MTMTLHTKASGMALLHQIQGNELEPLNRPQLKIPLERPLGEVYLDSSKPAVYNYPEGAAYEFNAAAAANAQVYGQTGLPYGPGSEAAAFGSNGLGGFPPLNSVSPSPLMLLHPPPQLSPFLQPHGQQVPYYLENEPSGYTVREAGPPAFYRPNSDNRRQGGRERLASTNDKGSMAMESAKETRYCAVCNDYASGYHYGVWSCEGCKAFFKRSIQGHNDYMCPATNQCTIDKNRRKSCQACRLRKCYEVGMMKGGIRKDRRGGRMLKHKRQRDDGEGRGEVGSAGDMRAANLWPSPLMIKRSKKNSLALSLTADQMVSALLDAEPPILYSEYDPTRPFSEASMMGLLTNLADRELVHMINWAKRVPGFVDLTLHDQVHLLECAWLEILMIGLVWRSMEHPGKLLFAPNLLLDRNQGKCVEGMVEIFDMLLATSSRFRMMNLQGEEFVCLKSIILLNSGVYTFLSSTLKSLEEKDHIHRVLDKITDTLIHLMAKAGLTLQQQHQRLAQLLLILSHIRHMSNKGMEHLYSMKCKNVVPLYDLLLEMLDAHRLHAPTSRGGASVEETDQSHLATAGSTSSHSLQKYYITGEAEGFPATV

Structure (SMILES)	Potency [1]	Potency [2]	Potency [3]	outcome [4]	Potency [5]	outcome [6]	Potency [7]	outcome [8]	Potency [9]	Potency [10]	Potency [11]	Potency [12]	Potency [13]	outcome [14]	Potency [15]	Potency [16]	Potency [17]	Potency [18]	outcome [19]	Potency [20]
C=C1CC[C@H](O)CC1=C/C=C1\CCC[C@]2(C)[C@@H]([C@H](C)/C=C/[C@H](C)C(C)C)CC[C@@H]12	inactive	inactive	inactive	inactive	inactive	inactive	inactive	inactive	4.81 µM (active) and 17.2 µM (active)	inactive	inactive	24.1 µM (active) and 30.6 µM (active)	42.9 µM (active)	inactive	–	–	–	–	–	–
Cc1ccc(C(=O)O)o1	inactive	inactive	inactive	–	inactive	inactive	inactive	inactive	inactive	inactive	inactive	inactive	inactive	inactive	inactive	inactive	–	–	–	–
NC(=O)NNc1ccccc1	inactive	inactive	inactive	inactive	inactive	inactive	inactive	inactive	inactive	inactive	inactive	inactive	inactive	inactive	inactive	inactive	–	–	–	–
CC(C)Cc1ccccc1	inactive	inactive	inactive	–	inactive	inactive	–	inactive	inactive	–	inactive	inactive	inactive	inactive	inactive	–	inactive	inactive	–	–
Cc1cc(Cc2ccc(N)c(C)c2)ccc1N	inactive	inactive	inactive	–	inactive	inactive	inactive	inactive	inactive	inactive	inactive	–	inactive	–	inactive	inactive	–	–	–	–
CCc1ccc(O)cc1	inactive	–	inactive	–	inactive	inactive	inactive	inactive	inactive	inactive	inactive	inactive	inactive	inactive	inactive	inactive	–	–	inactive	inactive
CC(C)n1c(/C=C/[C@@H](O)C[C@@H](O)CC(=O)O)c(-c2ccc(F)cc2)c2ccccc21	inactive	inactive	inactive	inactive	inactive	inactive	inactive	inactive	–	–	inactive	13.7 µM (active) and 4.73 µM (active)	15.4 µM (active)	–	inactive	–	–	–	–	–
Oc1ccc2ccccc2c1	inactive	inactive	inactive	–	inactive	inactive	inactive	inactive	5.58 µM (active) and 9.69 µM (active)	–	inactive	inactive	inactive	inactive	inactive	–	–	–	–	inactive
CNC[C@H](O)[C@@H](O)[C@H](O)[C@H](O)CO	inactive	inactive	inactive	inactive	inactive	inactive	–	inactive	inactive	inactive	inactive	inactive	inactive	inactive	inactive	inactive	–	–	–	–
OC[C@@H](O)[C@@H](O)[C@H](O)[C@@H](O)CO	inactive	inactive	inactive	–	inactive	inactive	–	inactive	inactive	–	inactive	inactive	inactive	inactive	inactive	–	inactive	inactive	–	–
OCC1CCCO1 (centres undefined)	inactive	–	inactive	–	inactive	inactive	–	inactive	inactive	inactive	inactive	inactive	inactive	–	inactive	inactive	inactive	inactive	inactive	inactive
Cc1cc(O)cc(C)c1Cl	inactive	–	inactive	inactive	inactive	inactive	inactive	inactive	3.06 µM (active)	inactive	inactive	inactive	inactive	inactive	inactive	inactive	–	–	–	–
COC(=O)c1ccc(C(=O)OC)cc1	inactive	–	inactive	–	–	inactive	–	inactive	982 nM (active) and inactive	inactive	inactive	6.19 µM (active) and inactive	19.6 µM (active) and inactive	inactive	2.2 µM (active) and inactive	inactive	6.19 µM (active) and inactive	inactive	–	–
OCC#CCO	inactive	–	inactive	–	inactive	inactive	inactive	inactive	inactive	inactive	inactive	inactive	inactive	inactive	inactive	inactive	–	–	–	–
c1ccc2ccccc2c1	inactive	–	inactive	inactive	inactive	inactive	–	inactive	inactive	–	inactive	inactive	inactive	inactive	inactive	–	inactive	inactive	–	–
CCc1ccccc1O	inactive	–	inactive	–	inactive	inactive	inactive	inactive	inactive	inactive	inactive	inactive	inactive	inactive	inactive	inactive	19.2 µM (active) and inactive	inactive	–	–
CCCCCCCCCCC=CC1CC(=O)OC1=O (centres undefined)	inactive	–	inactive	–	inactive	inactive	inactive	inactive	inactive	–	inactive	inactive	inactive	inactive	inactive	–	–	–	–	–
CC[Si](OC(C)=O)(OC(C)=O)OC(C)=O	inactive	–	inactive	–	inactive	inactive	inactive	inactive	inactive	–	inactive	inactive	inactive	inactive	inactive	–	inactive	inactive	–	–
C=C1C2CCC(C2)C1(C)C (centres undefined)	inactive	–	inactive	–	inactive	inactive	–	inactive	inactive	inactive	inactive	inactive	inactive	inactive	inactive	inactive	inactive	inactive	–	–
CCCCOCCOCCOC(=O)CCCCC(=O)OCCOCCOCCCC	inactive	–	inactive	–	inactive	inactive	inactive	inactive	inactive	inactive	inactive	inactive	inactive	inactive	inactive	inactive	inactive	inactive	–	–
CCC(C)C=O (centres undefined)	inactive	–	inactive	–	inactive	inactive	inactive	inactive	inactive	4.32 µM (active) and inactive	inactive	inactive	inactive	inactive	inactive	inactive	inactive	1.09 µM (active) and inactive	–	–
CC#C[C@]1(O)CC[C@H]2[C@@H]3CCC4=CC(=O)CCC4=C3[C@@H](c3ccc(N(C)C)cc3)C[C@@]21C	inactive	–	inactive	inactive	inactive	inactive	inactive	inactive	–	inactive	inactive	–	inactive	inactive	inactive	–	–	inactive	–	–
NS(=O)(=O)c1cc2c(cc1Cl)NC=NS2(=O)=O	inactive	–	inactive	inactive	inactive	inactive	–	inactive	inactive	inactive	inactive	inactive	inactive	inactive	inactive	inactive	inactive	inactive	–	–
O=C(c1cc(O)c(O)c(O)c1)c1ccc(O)c(O)c1O	inactive	–	inactive	–	inactive	inactive	54.3 µM (active) and 54.5 µM (active)	inactive	34.4 µM (active) and inactive	inactive	27.3 µM (active)	inactive	inactive	–	54.5 µM (active)	inactive	inactive	inactive	–	–
